# From PubChem BioAssay (EPA / NIEHS)
# Calls of active or inactive are those of the source. The calls were made as follows: active = hit-call score of the fitted dose curve at least 0.9, where 1 is the maximum; inactive = score below 0.9.
# Read-out: Human Leukocyte Antigen - DR isotype (HLADR), HLA-DRA (gene 3122)
# Test: BSK_BE3C_HLADR: BioMAP Diversity Plus: BE3C Assay for Human Leukocyte Antigen - DR isotype (HLADR) Biomarker Activity (AID 2283032)
# Details: primary human bronchial epithelial cells; actives raise or lower the signal
# Method in brief: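 BioMAP BE3C format: human bronchial epithelium, 24 h compound treatment, ELISA detection of HLA-DR, with bidirectional analysis relative to DMSO.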
SMILES,AC50,outcome
CCOC(=O)COc1ccc2c(c1)CC(NCC(O)c1cccc(Cl)c1)CC2 (stereo not drawn),30.3 µM (active),
O=C1OC(=O)C2C3C=CC(C3)C12 (stereo not drawn),,inactive
O=P(OC(CCl)CCl)(OC(CCl)CCl)OC(CCl)CCl,,inactive
CCCCCCCCCCCCCCCO,,inactive
COCCOCCOCCOC,,inactive
CC(C)=CCCC(C)CCO (stereo not drawn),,inactive
C1=CCCC=CCCC=CCC1,,inactive
CC[C@H]1CC[C@H](NCc2cc3c(cc2OC)[C@H]2C[C@H]2C(=O)N3C)[C@H](c2ccccc2)N1,,inactive
O=C(CCCCCCCCc1cccnc1)N1CCC(C=C(c2ccccc2)c2ccccc2)CC1,17.6 µM (active),
CC(C)(O)c1coc(S(=O)(=O)NC(=O)Nc2c3c(cc4c2CCC4)CCC3)c1,,inactive
CCN(C(=O)c1cc(C)cc(OC[C@H](C)Nc2ccncc2)c1)C(C)C,,inactive
Cc1ccc(S(=O)(=O)O)cc1C,,inactive
CNS(=O)(=O)c1cc(C(=O)N2CCC(CCN3C4CCC3CC(n3c(C)nc5ccccc53)C4)(c3cccc(F)c3)CC2)c(Cl)cc1F (stereo not drawn),,inactive
CCCCC(CC)COC(=O)CCCCCCCCC(=O)OCC(CC)CCCC (stereo not drawn),,inactive
O=C(NS(=O)(=O)/C=C/c1ccccc1)c1ccc(F)cc1Cl,6.15 µM (active),
CCOc1cccc(-n2cc(C(=O)N3CCN(c4cc(C(=O)O)c5ccccc5c4)CC3)nc2-c2ccc(C)cc2)c1,24.5 µM (active),
O=C(OC[C@H]1O[C@@H](OC(=O)c2cc(O)c(O)c(OC(=O)c3cc(O)c(O)c(O)c3)c2)[C@H](OC(=O)c2cc(O)c(O)c(OC(=O)c3cc(O)c(O)c(O)c3)c2)[C@@H](OC(=O)c2cc(O)c(O)c(OC(=O)c3cc(O)c(O)c(O)c3)c2)[C@@H]1OC(=O)c1cc(O)c(O)c(OC(=O)c2cc(O)c(O)c(O)c2)c1)c1cc(O)c(O)c(OC(=O)c2cc(O)c(O)c(O)c2)c1,8.27 µM (active),
COCCOc1cc2cc(C(=O)NC3CCN(C(C)C)CC3)n(CC(=O)Nc3ccc(Cl)cn3)c2cn1,,inactive
CCc1cc(SCc2sc(-c3ccc(C(F)(F)F)cc3)nc2CN2CCN(c3ccc(OC)cc3)CC2)ccc1OCC(=O)O,5.41 µM (active),
CCCCCCCCO,,inactive
CC(C)CCCCCCOC(=O)c1ccc(C(=O)OCCCCCCC(C)C)c(C(=O)OCCCCCCC(C)C)c1,,inactive
Nc1nc2ncc(CNc3ccc(C(=O)N[C@@H](CCC(=O)O)C(=O)O)cc3)nc2c(=O)[nH]1,,inactive
Cn1c(=O)cc(Oc2ccc(F)cc2F)c2cnc(NCC(C)(C)O)nc21,,inactive
CC(=O)OCCC(C)C,,inactive
COC(=O)CC(=O)OC,,inactive
Cc1c(-c2cccnc2)c2ccccc2n1CCCCC(=O)O,,inactive
Nc1cccc(N)c1,,inactive
CC[C@H](C)C(=O)O[C@H]1C[C@@H](C)C=C2C=C[C@H](C)[C@H](CC[C@@H]3C[C@@H](O)CC(=O)O3)[C@H]21,35.9 µM (active),
COC(=O)c1ccccc1O,,inactive
CC[C@H]1OC(=O)[C@H](C)[C@@H](O[C@H]2C[C@@](C)(OC)[C@@H](O)[C@H](C)O2)[C@H](C)[C@@H](O[C@@H]2O[C@H](C)C[C@H](N(C)C)[C@H]2O)[C@](C)(O)C[C@@H](C)C(=O)[C@H](C)[C@@H](O)[C@]1(C)O,,inactive

# Read-out: Vascular cell adhesion molecule 1 (VCAM1), VCAM1 (gene 7412)
# Test: BSK_4H_VCAM1: BioMAP Diversity Plus: 4H Assay for Vascular cell adhesion molecule 1 (VCAM1) Biomarker Activity (AID 2283033);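 as to outcome: cell-surface VCAM-1 protein measured by ELISA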
# Details: primary human endothelial cells (HUVEC); actives raise or lower the signal
# Method in brief: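 In this human endothelial (HUVEC) system, biomarker ELISA was run 24 h after compound addition, and total protein in parallel wells was assessed by SRB at 560 nm; DMSO served as negative control.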
SMILES,AC50,outcome
CCOC(=O)COc1ccc2c(c1)CC(NCC(O)c1cccc(Cl)c1)CC2 (stereo not drawn),30 µM (active),
O=C1OC(=O)C2C3C=CC(C3)C12 (stereo not drawn),,inactive
CCCCCCCCCCCCCCCO,37.5 µM (active),
C1=CCCC=CCCC=CCC1,,inactive
CCN(C(=O)c1cc(C)cc(OC[C@H](C)Nc2ccncc2)c1)C(C)C,,inactive
CCCCC(CC)COC(=O)CCCCCCCCC(=O)OCC(CC)CCCC (stereo not drawn),,inactive
O=C(NS(=O)(=O)/C=C/c1ccccc1)c1ccc(F)cc1Cl,,inactive
CCc1cc(SCc2sc(-c3ccc(C(F)(F)F)cc3)nc2CN2CCN(c3ccc(OC)cc3)CC2)ccc1OCC(=O)O,10 µM (active),
CCCCCCCCO,,inactive
CC(C)CCCCCCOC(=O)c1ccc(C(=O)OCCCCCCC(C)C)c(C(=O)OCCCCCCC(C)C)c1,,inactive
Nc1nc2ncc(CNc3ccc(C(=O)N[C@@H](CCC(=O)O)C(=O)O)cc3)nc2c(=O)[nH]1,,inactive
Cn1c(=O)cc(Oc2ccc(F)cc2F)c2cnc(NCC(C)(C)O)nc21,,inactive
Cc1c(-c2cccnc2)c2ccccc2n1CCCCC(=O)O,,inactive

# Read-out: Interferon-gamma inducible Protein 10 (IP10), CXCL10 (gene 3627)
# Test: BSK_BE3C_IP10: BioMAP Diversity Plus: BE3C Assay for Interferon-gamma inducible Protein 10 (IP10) Biomarker Activity (AID 2283034)
# Details: primary human bronchial epithelial cells; actives raise or lower the signal
# Method in brief: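 BE3C cells (human bronchial epithelial, primary); 24 h exposure; ELISA for IP-10; DMSO-referenced bidirectional fit.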
SMILES,AC50,outcome
CCOC(=O)COc1ccc2c(c1)CC(NCC(O)c1cccc(Cl)c1)CC2 (stereo not drawn),30.3 µM (active),
O=C1OC(=O)C2C3C=CC(C3)C12 (stereo not drawn),,inactive
O=P(OC(CCl)CCl)(OC(CCl)CCl)OC(CCl)CCl,,inactive
CCCCCCCCCCCCCCCO,,inactive
COCCOCCOCCOC,,inactive
CC(C)=CCCC(C)CCO (stereo not drawn),,inactive
C1=CCCC=CCCC=CCC1,,inactive
CC[C@H]1CC[C@H](NCc2cc3c(cc2OC)[C@H]2C[C@H]2C(=O)N3C)[C@H](c2ccccc2)N1,,inactive
O=C(CCCCCCCCc1cccnc1)N1CCC(C=C(c2ccccc2)c2ccccc2)CC1,24.5 µM (active),
CC(C)(O)c1coc(S(=O)(=O)NC(=O)Nc2c3c(cc4c2CCC4)CCC3)c1,,inactive
CCN(C(=O)c1cc(C)cc(OC[C@H](C)Nc2ccncc2)c1)C(C)C,,inactive
Cc1ccc(S(=O)(=O)O)cc1C,,inactive
CNS(=O)(=O)c1cc(C(=O)N2CCC(CCN3C4CCC3CC(n3c(C)nc5ccccc53)C4)(c3cccc(F)c3)CC2)c(Cl)cc1F (stereo not drawn),,inactive
CCCCC(CC)COC(=O)CCCCCCCCC(=O)OCC(CC)CCCC (stereo not drawn),,inactive
O=C(NS(=O)(=O)/C=C/c1ccccc1)c1ccc(F)cc1Cl,,inactive
CCOc1cccc(-n2cc(C(=O)N3CCN(c4cc(C(=O)O)c5ccccc5c4)CC3)nc2-c2ccc(C)cc2)c1,15 µM (active),
O=C(OC[C@H]1O[C@@H](OC(=O)c2cc(O)c(O)c(OC(=O)c3cc(O)c(O)c(O)c3)c2)[C@H](OC(=O)c2cc(O)c(O)c(OC(=O)c3cc(O)c(O)c(O)c3)c2)[C@@H](OC(=O)c2cc(O)c(O)c(OC(=O)c3cc(O)c(O)c(O)c3)c2)[C@@H]1OC(=O)c1cc(O)c(O)c(OC(=O)c2cc(O)c(O)c(O)c2)c1)c1cc(O)c(O)c(OC(=O)c2cc(O)c(O)c(O)c2)c1,9.85 µM (active),
COCCOc1cc2cc(C(=O)NC3CCN(C(C)C)CC3)n(CC(=O)Nc3ccc(Cl)cn3)c2cn1,,inactive
CCc1cc(SCc2sc(-c3ccc(C(F)(F)F)cc3)nc2CN2CCN(c3ccc(OC)cc3)CC2)ccc1OCC(=O)O,3.2 µM (active),
CCCCCCCCO,,inactive
CC(C)CCCCCCOC(=O)c1ccc(C(=O)OCCCCCCC(C)C)c(C(=O)OCCCCCCC(C)C)c1,,inactive
Nc1nc2ncc(CNc3ccc(C(=O)N[C@@H](CCC(=O)O)C(=O)O)cc3)nc2c(=O)[nH]1,,inactive
Cn1c(=O)cc(Oc2ccc(F)cc2F)c2cnc(NCC(C)(C)O)nc21,,inactive
CC(=O)OCCC(C)C,,inactive
COC(=O)CC(=O)OC,,inactive
Cc1c(-c2cccnc2)c2ccccc2n1CCCCC(=O)O,,inactive
Nc1cccc(N)c1,,inactive
CC[C@H](C)C(=O)O[C@H]1C[C@@H](C)C=C2C=C[C@H](C)[C@H](CC[C@@H]3C[C@@H](O)CC(=O)O3)[C@H]21,36.3 µM (active),
COC(=O)c1ccccc1O,,inactive
CC[C@H]1OC(=O)[C@H](C)[C@@H](O[C@H]2C[C@@](C)(OC)[C@@H](O)[C@H](C)O2)[C@H](C)[C@@H](O[C@@H]2O[C@H](C)C[C@H](N(C)C)[C@H]2O)[C@](C)(O)C[C@@H](C)C(=O)[C@H](C)[C@@H](O)[C@]1(C)O,,inactive
